Source: the supplement of paper PMC6992640
± gives the standard deviation of the averaged measurements.

What was measured:
Test in all cases: cell viability (% of vehicle); higher = less cytotoxic
HCI01 [1] = cells of a triple-negative basal-like breast cancer xenograft; conditions: 10 µM; 72 h
HCI03 = cells of an ER-positive luminal breast cancer xenograft; conditions: 10 µM; 72 h
HCI09 = cells of a triple-negative luminal androgen receptor type breast cancer xenograft; conditions: 10 µM; 72 h
HCI11 = cells of an ER-positive luminal breast cancer xenograft; conditions: 10 µM; 72 h
HCI13 = cells of an ER-positive luminal breast cancer xenograft; conditions: 10 µM; 72 h
HCI16 = cells of a triple-negative basal-like breast cancer xenograft; conditions: 10 µM; 72 h
UCD52 [2] = cells of a triple-negative basal-like breast cancer xenograft; conditions: 10 µM; 72 h
WHIM2 [3] = cells of a triple-negative basal-like breast cancer xenograft; conditions: 10 µM; 72 h
WHIM30 [4] = cells of a triple-negative basal-like breast cancer xenograft; conditions: 10 µM; 72 h
HCI01 [5] = conditions: 1 µM; 72 h
UCD52 [6] = conditions: 1 µM; 72 h
WHIM2 [7] = conditions: 1 µM; 72 h
WHIM30 [8] = conditions: 1 µM; 72 h

| Structure (SMILES) | cell viability (HCI01 [1]) | cell viability (HCI03) | cell viability (HCI09) | cell viability (HCI11) | cell viability (HCI13) | cell viability (HCI16) | cell viability (UCD52 [2]) | cell viability (WHIM2 [3]) | cell viability (WHIM30 [4]) | cell viability (HCI01 [5]) | cell viability (UCD52 [6]) | cell viability (WHIM2 [7]) | cell viability (WHIM30 [8]) |
| --- | --- | --- | --- | --- | --- | --- | --- | --- | --- | --- | --- | --- | --- |
| COc1cc2c(cc1OC)C13CCN4CC5=CCOC6CC(=O)N2C1C6C5CC43 (stereo not drawn) [Brucine] | 90.3 ± 9.9 | 132 | 98.2 ± 29 | 94.5 | 106 ± 11 | 100 | 106 ± 1.5 | 83.5 ± 22 | 96.6 ± 4.8 | – | – | – | – |
| C[C@]12COC(=O)C[C@@H]1CC[C@@H]1[C@@H]2CC[C@@]2(C)[C@H]1CC[C@]2(C)O [Oxandrolone] | 98.9 ± 17 | 108 | 107.8 ± 0.62 | 89.1 | 147 ± 18 | 117 | 95.8 ± 5.3 | 110 ± 23 | 110 ± 13 | – | – | – | – |
| CCCCCCCCCCCCCCCC[N+](C)(C)C.[Br-] [Cetrimonium Bromide (CTAB)] | 44.3 ± 15 | 56.5 | 21.7 ± 7.3 | 72 | 26.9 ± 2 | 69.1 | 37.5 ± 1.9 | 42.4 ± 8.1 | 35.6 ± 1.7 | 87.8 | 75.6 | 74.2 | 49.2 |
| CCCC[N+]1(C)[C@@H]2C[C@@H](OC(=O)[C@H](CO)c3ccccc3)C[C@H]1[C@@H]1O[C@@H]12 (stereo partly drawn) [Scopolamine butylbromide] | 105 ± 5.4 | 116 | 88.8 ± 19 | 97.3 | 97.4 ± 2.5 | 119 | 100.7 ± 0.64 | 137 ± 14 | 133 ± 4.2 | – | – | – | – |
| C=CCC1(O)CCC2C3CCC4=CC(=O)CCC4=C3C=CC21C (stereo not drawn) [Altrenogest] | 172 ± 56 | 125 | 65.5 ± 13 | 78.7 | 137 ± 7.6 | 150 | 83.1 ± 6.5 | 107 ± 12 | 141 ± 8.9 | – | – | – | – |
| O=C(O)c1nn(Cc2ccc(Cl)cc2Cl)c2ccccc12 [Lonidamine] | 88.9 ± 18 | 112 | 92.9 ± 6.3 | 82.9 | 85.1 ± 8.5 | 124 | 82.6 ± 1.7 | 80.2 ± 32 | 138.9 ± 1.1 | – | – | – | – |
| CCC1(c2ccc(N)cc2)CCC(=O)NC1=O (stereo not drawn) [Aminoglutethimide] | 108 ± 13 | 113 | 103 ± 12 | 103 | 112 ± 12 | 103 | 93.01 ± 0.41 | 88.9 ± 8 | 108 ± 2.7 | – | – | – | – |
| Cc1cc(C(C#N)c2ccc(Cl)cc2)c(Cl)cc1NC(=O)c1cc(I)cc(I)c1[O-].[Na+] (stereo not drawn) [Closantel Sodium] | 34.4 ± 1.9 | 114 | 17.978 ± 0.0048 | 93.2 | 35.4 ± 2.9 | 96.3 | 68.1 ± 7.7 | 44.6 ± 10 | 52.7 ± 0.69 | 93.1 | 90.9 | 106 | 88.2 |
| O=P1(NCCCl)OCCCN1CCCl (stereo not drawn) [Ifosfamide] | 106 ± 14 | 107 | 96.28 ± 0.62 | 84.8 | 153 ± 11 | 74.4 | 104.1 ± 0.65 | 95.7 ± 26 | 109 ± 2.2 | – | – | – | – |
| CCNCC.O=C(O)Cc1ccccc1Nc1c(Cl)cccc1Cl [Diclofenac Diethylamine] | 91.7 ± 19 | 77.9 | 88.7 ± 1.8 | 83.1 | 70.4 ± 10 | 113 | 69 ± 2.6 | 108 ± 7.9 | 94.02 ± 0.47 | – | – | – | – |
| CNC1CC(N)C(O)C(OC2OC(CO)C(O)C3OC4(OC(C(N)CO)C(O)C(O)C4O)OC23)C1O (stereo not drawn) [Hygromycin B] | 66.3 ± 21 | 70.2 | 122 ± 75 | 110 | 114.5 ± 1.1 | 94.3 | 87.4 ± 22 | 97.2 ± 1.2 | 88.3 ± 23 | – | – | – | – |
| CCC1(C)CC(=O)NC(=O)C1 [Bemegride] | 112 ± 13 | 96.5 | 91.7 ± 10 | 109 | 162 ± 13 | 108 | 85.8 ± 8.3 | 97.9 ± 6 | 97.2 ± 8.1 | – | – | – | – |
| Cc1cc(C(C#N)c2ccc(Cl)cc2)c(Cl)cc1NC(=O)c1cc(I)cc(I)c1O (stereo not drawn) [Closantel] | 29.4 ± 6.5 | 104 | 17.7 ± 1.8 | 85.7 | 37 ± 7.8 | 105 | 61.5 ± 2.6 | 37.6 ± 13 | 87.6 ± 4 | 88.8 | 91.3 | 105 | 82.7 |
| N#Cc1ccccc1-c1cc(-c2ccccn2)cn(-c2ccccc2)c1=O [Perampanel] | 102 ± 10 | 89.9 | 85.1 ± 33 | 94 | 83.3 ± 4.5 | 70.4 | 79.2 ± 12 | 89.14 ± 0.86 | 97 ± 4.1 | – | – | – | – |
| CC1CNCCc2ccc(Cl)cc21.Cl (stereo not drawn) [Lorcaserin HCl] | 96.6 ± 5.8 | 110 | 100 ± 5.7 | 81.3 | 94.9 ± 12 | 106 | 90.3 ± 3.9 | 82.89 ± 0.73 | 111.3 ± 0.19 | – | – | – | – |
| CC12CC(=CO)C(=O)CC1CCC1C2CCC2(C)C1CCC2(C)O (stereo not drawn) [Oxymetholone] | 114 ± 30 | 97.8 | 85 ± 38 | 86.7 | 54.8 ± 5.8 | 124 | 80.6 ± 3.8 | 90.9 ± 26 | 135 ± 1.9 | – | – | – | – |
| CN(C)C1C(=O)C(C(N)=O)=C(O)C2(O)C(=O)C3=C(O)c4c(O)cccc4C(C)(O)C3CC12.Cl (stereo not drawn) [Tetracycline Hydrochloride] | 105 ± 10 | 108 | 89.46 ± 0.85 | 96.7 | 92.1 ± 4.3 | 87.5 | 77.3 ± 1.4 | 77.1 ± 20 | 116 ± 19 | – | – | – | – |
| C[N+](C)(C)CC(=O)O.[Cl-] [Betaine hydrochloride] | 111 ± 4.8 | 123 | 95.3 ± 4.7 | 103 | 113 ± 11 | 122 | 82 ± 6.6 | 95.5 ± 6.1 | 107 ± 2.4 | – | – | – | – |
| Cc1ccc(-n2nccn2)c(C(=O)N2CCN(c3nc4cc(Cl)ccc4o3)CCC2C)c1 (stereo not drawn) | 136 ± 9.6 | 88 | 39.5 ± 27 | 93.5 | 101 ± 34 | 101 | 91.9 ± 10 | 118 ± 22 | 136 ± 3.4 | – | – | – | – |
